Shown are actives, neighbours in structure and some others; about 7.3% of the full set was active somewhere.
AmpC detergent = blocks E. coli AmpC beta-lactamase in detergent assay | AID 485294 | P00811 | Potency, µM (series often up to 114 µM), for the others: at the top dose activity change, negative = inhibition, actives largely listed as inhibitors | AmpC hydrolysis of nitrocefin, absorbance 480 nm, 0.01% Triton | 370,000 tested, 0.041% active;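 note: potency is the fitted concentration of half-maximal effect; 0% = no-compound wells and -100% = no-enzyme wells; nearly all actives have a fitted effect of over 25% in size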
Target sequence (P00811 whole entry, looked up): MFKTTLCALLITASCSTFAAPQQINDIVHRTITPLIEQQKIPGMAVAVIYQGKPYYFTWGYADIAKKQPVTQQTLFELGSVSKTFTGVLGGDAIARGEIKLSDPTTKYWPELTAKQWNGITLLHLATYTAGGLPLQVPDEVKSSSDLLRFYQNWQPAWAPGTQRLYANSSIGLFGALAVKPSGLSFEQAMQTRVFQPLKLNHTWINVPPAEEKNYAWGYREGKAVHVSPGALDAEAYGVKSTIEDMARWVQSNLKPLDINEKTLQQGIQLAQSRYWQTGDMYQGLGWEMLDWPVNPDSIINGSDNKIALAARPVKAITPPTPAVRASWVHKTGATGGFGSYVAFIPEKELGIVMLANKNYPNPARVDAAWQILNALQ
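AmpC (5.3 nM in the dispensed reagent) in 20 mM phosphate pH 7.0 with 0.01% (detergent screen) or 0.0001% Triton X-100 was preincubated with compounds for 15 min at room temperature. Nitrocefin was then added from an 800 uM solution, and hydrolysis was followed at 480 nm.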
AmpC no deterg = AmpC beta-lactamase inhibition without detergent; P00811; AmpC nitrocefin hydrolysis, absorbance 480 nm, 0.0001% Triton; Potency, µM (titrated, usually from 57.1 µM), for the others: at the highest dose activity change, negative = inhibition, most hits filed as inhibitors; 330,000 tested, 0.52% active; AID 485341;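 note: potency is the fitted concentration of half-maximal effect; plate controls were no compound for no effect and no enzyme for full effect; nearly all actives have a fitted effect of over 20% in size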
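20 mM phosphate pH 7.0 + 0.01% (detergent screen) or 0.0001% Triton X-100; 5.3 nM AmpC reagent; cpd preinc 15 min RT; nitrocefin (800 uM stock) to start; A480 q20 s × 4 min; Activity was normalised to no-enzyme and no-compound control wells.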
HCMV inh = blocks human cytomegalovirus replication. HFF cells, HCMV-luciferase reporter, 72 h; stronger effect = lower value. AID 1259415. 410,000 tested, 4.5% active. activity change, negative = inhibition, % at 57.5 µM; in the data active = activity change below about -60%; inconclusive = no clear call, values can overlap the other calls; inactive = above about -39%; note: % is set by controls: 0 for no effect and ±100 for the full control effect
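Screen run at 2 compound doses on HFFs infected with reporter HCMV, MOI 1 PFU/cell. Luciferase activity from cell lysates at 72 h post infection gave inhibition relative to buffer-only and Salinomycin wells.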
HCV inh = inhibitors of hepatitis C virus infection. 340,000 tested, 3.4% active. Potency, µM (highest dose often 41.8 µM), inactives show top-dose activity change, negative = inhibition, most hits filed as inhibitors. Huh7.5.1 HCVcc-Cre infection, luciferase reporter, 44 h; note: potency is the fitted concentration of half-maximal effect; % is set by controls: 0 for no effect and ±100 for the full control effect
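Reporter virus HCVcc-Cre (~0.5 moi) infects cells exposed to compound; seeding density 1,000 cells/well with 4 h settling beforehand. Luminescence, 15 sec read, taken 44 h post-infection following a 15 min RT substrate incubation.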
FMDV antiviral = foot and mouth disease virus antiviral activity; 410,000 tested, 1.2% active; Potency, µM (doses to about 57.9 µM), for inactives: at the highest dose activity change, negative = inhibition, hits mostly inhibitors; FMDV antiviral cell-based qHTS; calls by dose curve; tested in HEK293T cells; note: read-out not given here; potency is the fitted concentration of half-maximal effect; % is set by controls: 0 for no effect and ±100 for the full control effect; nearly all actives have a fitted effect of over 45% in size
HCV confirm = HCV inhibition, cherry-pick confirmation; HCVcc-Cre infectious virus cell assay, luciferase, inhibition; 640 tested, 78% active; shares compounds with HCV inh; AID 720575; Potency, µM (titrated, usually from 41.8 µM), for inactives: top-dose activity, negative = inhibition, usual class: inhibitors; note: potency is the fitted concentration of half-maximal effect; nearly all actives have a fitted effect of over 80% in size
HCV host tox = counter-screen for HCV inhibitors: host cell cytotoxicity | shares compounds with HCV inh | HCV host cell line cytotoxicity counterscreen | Potency, µM (series often up to 41.8 µM), without a hit: at the highest dose activity change, negative = cytotoxicity, most hits filed as inhibitors | 640 tested, 22% active | AID 720576;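 note: potency is the fitted concentration of half-maximal effect; 44 h compound exposure; % is set by controls: 0 for no effect and ±100 for the full control effect; nearly all actives have a fitted effect of over 55% in size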
* marks the source's active call; other numbers are inactive results; ? = inconclusive; . = no result given. Unless noted, calls come from the whole dose curve; as a rule, active = well fitted curve in the direction sought with a large enough effect; inconclusive = small, poorly fitted or top-dose-only effect, or another doubt; inactive = no such curve, though single readings can be large; an effect the other way counts as inactive or inconclusive.

SMILES	AmpC detergent	AmpC no deterg	HCMV inh	HCV inh	FMDV antiviral	HCV confirm	HCV host tox
COc1ccc(-n2nnnc2C(CCSC)N2CCC(n3c(=O)[nH]c4ccccc43)CC2)cc1 (stereo not given)	.	.	-35	.	-18%	.	.
O=C(c1ccccc1)N1CCCC(c2ccc(Cl)cc2)=N1	-14%	91%	-24	?	.	.	.
Cc1cccc(S(=O)(=O)Nc2ccc(-c3cn4ccccc4n3)cc2)c1	-14%	-35%	-3	9%	-4%	.	.
Cc1ccc2c(c1)[C@H]1[C@H](CO2)[C@H](c2ccccc2)[C@]2(C)C(=O)N(Cc3ccc(F)cc3)CC(=O)N12	.	34%	21	?	?	?	24%
CC(C)n1cc(/C=C(\C#N)S(=O)(=O)c2ccccc2)c2ccccc21	0%	-3%	54	8.9µM*	4%	?	-13%
O=C1NC(=O)C(=Cc2ccc(N3CCOCC3)o2)C(=O)N1	-9%	-15%	-1	19%	9%	.	.
CCOc1cccc2sc(N(CCCN(C)C)C(=O)c3ccc(S(=O)(=O)N(C)Cc4ccccc4)cc3)nc12	-11%	183%	?	5µM*	?	14µM*	-29%
COc1cc(OC)cc(-c2c(-c3ccc(F)cc3)c3cc(-c4ccc5[nH]ccc5c4)ccc3n2C)c1	4%	-21%	-29	3.2µM*	52%	7.9µM*	?
CCOP(=O)(OCC)C(Nc1ccccn1)c1ccccc1 (stereo not given)	?	-5%	-28	8%	-12%	.	.
Cc1cnc[nH]1	3%	-1%	-22	-61%	-16%	9%	-7%
CCOc1ccc2nc(SCC(=O)NCc3ccc4c(c3)OCO4)[nH]c2c1	0%	-27%	143	4µM*	-19%	?	-17%
CCc1nc2ccccc2n2c(-c3ccc(C)cc3)c3c(=O)n(C)c(=O)n(C)c3c12	19%	.	35	.	-28%	.	.
Cc1nc(-c2ccc(C(=O)Nc3cccc(Br)c3)cc2)cs1	0%	-38%	-68*	4.5µM*	-40%	2.8µM*	4µM*
Cc1nn(CC(=O)NCCCN2CCC(N3CCCCC3)CC2)c(=O)c2cc(-c3ccccc3)nn12	-4%	0%	?	4µM*	9%	25µM*	20%
O=C(Nc1ccc(Cl)cc1)N[C@@H]1c2c(ccc3ccccc23)OC[C@@H]1CO	-4%	-34%	?	?	5%	?	?
CCC(c1nnnn1-c1ccc(OC)cc1)N1CCC(n2c(=O)[nH]c3ccccc32)CC1 (stereo not given)	.	.	-6	.	-20%	.	.
CCOc1ccc(-c2c(C(=O)N/N=C(\C)c3cccnc3)nnn2-c2nonc2N)cc1	-9%	2%	-13	8%	-11%	.	.
CC1c2cc3c(cc2CCN1C(=O)c1cccc(Cl)c1)OCCCO3 (stereo not given)	1%	24%	-33	-23%	-14%	.	.
COc1ccc(-c2ccc(SCC(=O)NCc3ccc4c(c3)OCO4)nn2)cc1OC	1%	-14%	30	2.8µM*	-26%	-25%	-9%
Cc1ccnc(NC(=O)CCCOc2cc(=O)n(C)c3ccccc23)c1	-4%	11%	-101*	3.5µM*	4%	7.9µM*	?
COC(=O)C1=C(c2ccc(-c3ccccc3)c(F)c2)C[C@@H]2CC[C@H]1N2C(=O)NCc1cccc2ccccc12	2%	-5%	86	?	-19%	11µM*	44%
CCc1ccc(NC(=O)CSc2nc3n[nH]c(C)c3c(=N)n2-c2cccc(OC)c2)cc1	-9%	0%	-38	7.1µM*	-10%	14µM*	20%
O=S1(=O)c2ccc(Br)cc2N2CCC[C@@H]2CN1Cc1ccc(Cl)cc1	.	.	-10	8.9µM*	?	?	24%
COc1cccc(C(=O)NCC2Cc3cccc(-c4ncccn4)c3O2)c1OC (stereo not given)	.	.	.	.	-11%	.	.

Source: PubChem BioAssay (National Center for Advancing Translational Sciences (NCATS))
